NRP1-CendR mod: modulators of CendR peptide binding to human neuropilin-1; inhibition, % at 25 µM; AID 602438; O14786; 360,000 compounds, 0.85% hits; FAM-RPARPAR peptide binding to NRP-1, fluorescence polarization;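 active = inhibition or corrected inhibition above about 18%, plus a signal ratio from 0.5 to 1.5, limit read from the data, passing the limit was not always enough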
A3G deaminase: blocks human APOBEC3G single-stranded DNA deamination; 330,000 compounds, 0.28% hits; Q9HC16; inhibition, % at 20 µM; recombinant A3G, ssDNA deamination FAM/TAMRA fluorescence;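 active = inhibition of at least 40% at 20 µM, with no more than 30% in the related APOBEC3A deaminase screen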
Target sequence (Q9HC16 whole entry, looked up): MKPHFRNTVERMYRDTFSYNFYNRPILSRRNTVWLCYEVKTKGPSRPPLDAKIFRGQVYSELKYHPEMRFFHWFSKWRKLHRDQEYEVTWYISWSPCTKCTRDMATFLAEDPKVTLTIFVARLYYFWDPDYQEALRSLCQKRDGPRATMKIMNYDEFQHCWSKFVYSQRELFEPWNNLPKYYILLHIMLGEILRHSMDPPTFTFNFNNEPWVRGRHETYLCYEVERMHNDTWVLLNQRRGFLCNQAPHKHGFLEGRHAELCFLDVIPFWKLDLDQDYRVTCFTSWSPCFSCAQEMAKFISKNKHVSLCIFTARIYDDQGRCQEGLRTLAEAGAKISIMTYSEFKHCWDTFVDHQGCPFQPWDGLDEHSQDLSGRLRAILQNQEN
ALR H2O2 inh: human ALR oxidase inhibition via reduced H2O2 | P55789 | purified ALR, DTT oxidation, H2O2 HRP-luminol luminescence | inhibition, % (concentration not given with the values) | 290,000 compounds, 3.8% hits | AID 485317;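 active = mean replicate inhibition above about 79%, with every replicate also reaching it, limit read from the data; inconclusive = only one of the two criteria met; inactive = mean below limit and not every replicate reaching it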
Target sequence (P55789 whole entry, looked up): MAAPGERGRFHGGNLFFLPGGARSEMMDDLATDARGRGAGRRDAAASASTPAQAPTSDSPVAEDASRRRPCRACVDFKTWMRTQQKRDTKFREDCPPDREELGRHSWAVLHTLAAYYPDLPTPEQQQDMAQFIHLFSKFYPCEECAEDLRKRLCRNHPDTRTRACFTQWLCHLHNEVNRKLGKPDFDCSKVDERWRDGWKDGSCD
CR mimetic SO: yeast age-related superoxide inhibition as caloric restriction mimetic. S. cerevisiae aged cells, superoxide DHE fluorescence; active compounds read low. superoxide response (% of plate mean), % at 10 µM. 330,000 compounds, 0.18% hits. AID 2690;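 active = superoxide response under a set limit, about three screen SD below normal, cut at about 65% in these data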;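 also: yeast aged for seven days with compound at 30 °C before DHE staining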
A3A deaminase: blocks human APOBEC3A ssDNA deamination | P31941 | recombinant A3A, FAM/TAMRA ssDNA deamination fluorescence | inhibition, % at 20 µM | 330,000 compounds, 0.41% hits | AID 493011;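 active = at least 40% inhibition at 20 µM here, with at most 30% in a related deaminase screen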
PfM18AAP inh: blocks P. falciparum M18 aspartyl aminopeptidase | inhibition, % at 7.35 µM | 290,000 compounds, 1.2% hits | AID 1822 | recombinant PfM18AAP, H-Glu-NHMec fluorogenic cleavage;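 active = inhibition above the campaign mean inhibition over all tested compounds plus 3 SD, cut at about 28% in these data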
Each line names hits and unclear results; the compound was inactive in the other large screens. Sampled rows, rich in hits. Any-hit rate of the full collection: about 5.2%.

C=CCOC(=O)Nc1nc(CCNC(=O)OCc2ccccc2)c(C(=O)OC)s1	none (no result: A3G deaminase, ALR H2O2 inh, CR mimetic SO, A3A deaminase, PfM18AAP inh)
CCOc1ccc(Nc2nc(Cc3nnc(SCC(=O)NCc4ccco4)n3CC)cs2)cc1	PfM18AAP inh 30
O=C(Nc1ncc([N+](=O)[O-])s1)c1cccc([N+](=O)[O-])c1	ALR H2O2 inh 98
O=C(CCS(=O)(=O)Cc1ccccc1)N1CCN(c2ccccc2)CC1	ALR H2O2 inh 99
O=C(NNc1c2ccccc2nc2ccccc12)c1ccc(O)cc1	ALR H2O2 inh 99
O=c1oc2ccccc2cc1NCc1ccccc1O	ALR H2O2 inh 96
NC(=O)c1ccccc1NC(=O)C(c1ccccc1)c1ccccc1	NRP1-CendR mod 40.2 (no result: PfM18AAP inh)
COc1ccc(-n2c(CNC(=O)c3ccc(S(=O)(=O)N4CCCC4)cc3)n[nH]c2=S)cc1	ALR H2O2 inh 91
O=C(O)CC(c1ccc(F)cc1F)N1Cc2ccccc2C1=O (stereo not given)	none (no result: ALR H2O2 inh)
COc1cccc2nc3cc(C)c(C)cc3nc12	CR mimetic SO 62.7
Cc1ccc(Nc2c(-c3ccccc3)nc3cnccn23)cc1	ALR H2O2 inh 98
COc1cccc(CC(NC(C)=O)C(=O)NC2CCN(C(=O)c3ccc(Cl)cc3)CC2)c1 (stereo not given)	NRP1-CendR mod 18.7 (no result: ALR H2O2 inh, CR mimetic SO)
CCOC(=O)c1c(NC(=O)c2cccnc2)sc(C(C)=O)c1C	none (no result: ALR H2O2 inh)
COc1ccc(CC(=O)NCc2nnc(SCC(=O)c3ccc(OC)cc3)n2C)cc1	none
Cc1nc(NC(=O)CSc2ccc(-c3nc4ccccc4[nH]3)cn2)sc1C	ALR H2O2 inh 98.7
COc1ccc(C(CNS(=O)(=O)c2ccc(F)cc2)N2CCN(C)CC2)cc1 (stereo not given)	none (no result: ALR H2O2 inh, PfM18AAP inh)
O=C(O)CSc1nc(SCc2ccccc2Cl)nc2c1CCCC2	ALR H2O2 inh 94.7
OCCN1CCN(CCCN2c3ccccc3Sc3ccc(C(F)(F)F)cc32)CC1	ALR H2O2 inh 98
O=C(NCc1ccccc1)C1CCN(S(=O)(=O)c2cccc3cccnc23)CC1	none (no result: ALR H2O2 inh)
COc1ccc(-n2nc(C(=O)NCC(=O)NCc3ccco3)c3ccccc3c2=O)cc1	none
CS(=O)(=O)N(CC(=O)NCc1ccccc1)C1CCCCC1	none
CCOc1ccc2nc(SCC(=O)c3ccc(C)s3)sc2c1	none
CCOC(=O)/C(C#N)=N/Nc1ccccc1OC	none
CC1(OC(=O)CCc2ccccc2)C(=O)C=C2C=C(c3ccc(C#N)cc3)N(C3CC3)C=C2C1=O (stereo not given)	none (no result: ALR H2O2 inh, PfM18AAP inh)
COc1cc(NC(=O)Nc2cccc(C(C)=O)c2)cc(OC)c1OC	ALR H2O2 inh 98.4
Cc1sc2ncn(CC(=O)N3CCN(c4ccccn4)CC3)c(=O)c2c1S(=O)(=O)N1CCCCC1	NRP1-CendR mod 31.3 (no result: ALR H2O2 inh)
CCCCNC(=O)CC1N=C2c3ccccc3N=C(SCC(=O)Nc3cccc(OC)c3)N2C1=O (stereo not given)	ALR H2O2 inh 84
O=C(NCCCn1cccn1)c1cc(COc2ccc(F)cc2Cl)on1	PfM18AAP inh 30
COc1ccc(/C=C2\C(=O)NCC(=O)N2Cc2ccccc2)cc1	none
Cc1ccc2c(c1)nnn2C1CCN(CC(=O)NCc2ccccc2F)CC1	none (no result: ALR H2O2 inh)
Cc1cccc(-c2nc(CS(=O)CC(=O)N3CCN(C)CC3)c(C)o2)c1 (stereo not given)	ALR H2O2 inh 98.7
COCCn1c(Cc2ccccc2)nnc1SCC(=O)NC1CC1	NRP1-CendR mod 25
COc1ccc(S(=O)(=O)N2CCOCC2)cc1C(=O)Nc1ccc2c(c1)OCO2	none
CC(=O)Nc1ccc(NC(=O)COC(=O)C2CCCCC2)cc1	NRP1-CendR mod 24 (no result: PfM18AAP inh)
O=C(c1ccccn1)N1CCCC(N2CCN(c3ccc(F)cc3)CC2)C1 (stereo not given)	ALR H2O2 inh 97
CC1(C)C(=O)Nc2ccccc2N1C(=O)COC(=O)c1cc(Cl)cc(Cl)c1	none (no result: PfM18AAP inh)
CN1CCN(S(=O)(=O)c2ccc(NN)nc2)CC1	none (no result: PfM18AAP inh)
CCN(CC)CCCCN1c2ccccc2Sc2ccccc21	ALR H2O2 inh 99.0
CC(=O)N1CCN(c2ccc(NCc3ccco3)cc2)CC1	ALR H2O2 inh 99 (no result: PfM18AAP inh)
N#C/C(=C\c1cccnc1)C(=O)Nc1cccc2ccccc12	ALR H2O2 inh 94.7
CCc1c(O)nc(SCC(=O)Nc2ccc(OC)cc2)n(C2CCCCC2)c1=O	ALR H2O2 inh 99
Cn1cnnc1SCC(=O)Nc1nc(-c2ccccc2)cs1	NRP1-CendR mod 19.8
Fc1ccc(C(c2nnnn2Cc2cccs2)N2CCN(C3CCCCC3)CC2)cc1 (stereo not given)	none
CCOc1ccc(C(=O)Nc2ncn[nH]2)cc1	none
Cc1ccc(C2Nc3ccccc3NC3=C2C(=O)OC(C)C3)cc1 (stereo not given)	ALR H2O2 inh 99
CCn1c(CNC(=O)COc2ccc(C(C)C)cc2)nnc1SCC(=O)NC1CCCCC1C (stereo not given)	none
CCCCCCCCCn1ccc(=N)cc1	none
CCNS(=O)(=O)c1ccc(CCC(N)=O)cc1	none
COC(=O)CC/C(=N/Nc1ccc(Cl)c(Cl)c1)C(=O)OC	none (no result: ALR H2O2 inh)
O=C1CCCC(=O)C1=Cc1c[nH]c2ccccc12	none
O=C(CN1CCN(c2ccccn2)CC1)Nc1ccc(Oc2ccccc2)cc1	none
O=C(NCCN1CCN(c2ccccc2)CC1)C1(S(=O)(=O)c2ccc(Cl)cc2)CC1	ALR H2O2 inh 99
CCCc1cc(=O)[nH]c(SCc2cccc(C)c2)n1	none
CCN1C=C(Cc2ccc(F)cc2)C2=C(C1)C(c1ccc(F)cc1)C(C#N)=C(N)O2 (stereo not given)	ALR H2O2 inh 99
CC(=O)Nc1ccc(Nc2nc(-c3ccccc3)nc3ccccc23)cc1	ALR H2O2 inh 98.9
C[C@@H](CSc1ccccc1)CN1CC[C@H](C(C)(C)C)CCC1=O	none
Cc1nc2ccccn2c1C(=O)NC1CCCC1	none (no result: ALR H2O2 inh)
Cc1cc(C)c2c(=O)n(CC(=O)N3CCN(c4ccccc4)CC3)ccc2n1	none (no result: A3G deaminase, ALR H2O2 inh, CR mimetic SO, A3A deaminase, PfM18AAP inh)
COc1ccc(-c2csc(NC(=O)CSc3nnnn3C)n2)cc1OC	ALR H2O2 inh 98.4 (no result: PfM18AAP inh)
C#CCN(C[C@@H]1[C@@H](OC(=O)NCc2ccccc2)[C@@H](OC(=O)NCc2ccccc2)Cn2c(=O)n(CCCCCC)c(=O)n21)S(=O)(=O)c1ccc(C)cc1	none (no result: A3G deaminase, ALR H2O2 inh, CR mimetic SO, A3A deaminase, PfM18AAP inh)
CC(C)CCNC(=O)C1CCCCN1S(=O)(=O)c1ccc(F)cc1 (stereo not given)	none

Screening data deposited in PubChem BioAssay by several laboratories.
